Shown are actives, neighbours in structure and some others; about 3.3% of the full set was active somewhere.
DRD3 agonist = agonists of human D3 dopamine receptor; D3R DiscoveRx beta-arrestin cells, luminescence, 90 min; P35462; AID 652048; hit rate 0.58% among 410,000; max activation, %; in the data active = max activation above about 30%; also: 0% is about no effect
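Agonist-mode cell screen: cells plated at 1500/well and incubated overnight at 37 °C, then exposed to library compounds for 90 min at 37 °C. Detection reagent was added for 30–60 min at room temperature, and luminescence was read.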
PI5P4K alpha inh = inhibitors of human PI5P4K alpha; P48426; PI5P4Kalpha enzyme, ADP-Glo luminescence, 60 min; active compounds read low; max response, %; hit rate 1.2% among 330,000; AID 652105; active = max response of -50% or lower; inconclusive = between -30% and -50%; inactive = -30% or higher; also: value at the top dose of about 77 µM; % is scaled to controls: 0 for no effect and ±100 for the full control effect
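Enzyme plus substrate dispensed, test compounds pinned in, then ATP (5 microM final) added. After 60 min at RT, ADP-Glo reagent 1 for 45 min and reagent 2 for 30 min preceded luminescence imaging.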
DRD3 antagonist = D3 dopamine receptor (human) antagonism; hit rate 2.5% among 360,000; max response, negative = inhibition, %; P35462; AID 652054; D3R cells, DiscoveRx beta-arrestin luminescence, antagonist mode; active compounds read low; in the data active = max response below about -50%; inconclusive = no clear call, values can overlap the other calls; also: % is scaled to controls: 0 for no effect and ±100 for the full control effect
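Cells expressing the human receptor were seeded at 1500 cells/well, incubated overnight at 37 degrees C in 5% CO2, then exposed to library compounds with dopamine controls for 90 minutes at 37 degrees C before luminescent detection.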
LDHA inh = inhibitors of human lactate dehydrogenase A; purified LDHA, NADH/diaphorase-resazurin fluorescence; active compounds read low; hit rate 0.15% among 480,000; P00338; activity change, % (values are at about 110 or 230 µM); in the data active = activity change below about -30%; inconclusive = mostly about -25% to -30%;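 also: plate controls were DMSO wells for no effect and wells without enzyme for full effect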
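Remaining NADH was detected by diaphorase (0.133 mg/mL) converting 37 µM resazurin to fluorescent resorufin, read at 0 and 20 minutes. The preceding 5-minute room-temperature reaction used 2 nM LDHA, 0.2 mM sodium pyruvate and 0.06 mM NADH at pH 7.4.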
PI4K2A inh = PI4K2A (human) kinase inhibition; AID 1346378; Q9BTU6; purified PI4K2A, ADP-Glo luminescence, 1 h; active compounds read low; activity change, negative = inhibition, % at 76.9 µM; hit rate 0.13% among 420,000; in the data active = activity change below about -50%; inconclusive = mostly about -30% to -49%;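 also: -100% = wells without enzyme as full effect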
Target sequence (Q9BTU6 whole entry, looked up): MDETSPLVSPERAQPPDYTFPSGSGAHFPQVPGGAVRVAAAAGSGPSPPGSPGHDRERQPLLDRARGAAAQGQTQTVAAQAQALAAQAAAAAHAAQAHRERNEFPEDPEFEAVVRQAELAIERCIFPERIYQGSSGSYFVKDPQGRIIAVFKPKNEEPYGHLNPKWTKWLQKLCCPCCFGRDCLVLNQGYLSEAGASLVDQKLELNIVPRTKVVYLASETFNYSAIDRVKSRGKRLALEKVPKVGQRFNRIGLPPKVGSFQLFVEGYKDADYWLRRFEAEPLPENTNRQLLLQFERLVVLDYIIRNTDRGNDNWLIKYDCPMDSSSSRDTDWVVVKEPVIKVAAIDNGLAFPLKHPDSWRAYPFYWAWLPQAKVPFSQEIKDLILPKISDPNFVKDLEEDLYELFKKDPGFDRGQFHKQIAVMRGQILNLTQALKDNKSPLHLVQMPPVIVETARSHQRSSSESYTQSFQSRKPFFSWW
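ADP-Glo luminescence measured ADP generated by PI4K2A enzyme (4 ug/mL before mixing) with 1.2 mM PI substrate (pre-mix) and 300 microM ATP (pre-mix). Tris pH7.5 buffer with MgCl2, Triton X-100; 1 h reaction at ambient temperature.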
* marks the source's active call; other numbers are inactive results; ? = inconclusive; · = not tested or not shown; ! = a repeat was not active.

SMILES	DRD3 agonist	PI5P4K alpha inh	DRD3 antagonist	LDHA inh	PI4K2A inh
CC1C(=O)CC(c2ccccc2)N(C)C1c1ccccc1 (stereo not given)	-23	6	-79*	1	2
Cc1ccc(C(=O)NC2CC3CCC(C2)N3Cc2ccco2)cc1 (stereo not given)	-10	3	-28	-6	-1
O=C1NC(=Nc2cccc(O)c2)S/C1=C\c1cccnc1	-7	-60*	-20	5	-7
Cc1ccc(-c2nc3nc(CNc4cc(Cl)ccc4C)cc(=O)n3[nH]2)cc1	·	·	·	10	·
Cc1ccc(/C=C/C(=O)N2CCN(S(=O)(=O)c3c(C)c(C)cc(C)c3C)CC2)o1	4	?	6	5	-5
CCCN[C@@H]1C(=O)N2C(C(=O)OCCC)=C(C)CS[C@H]12	0	-13	0	0	-7
Cc1cccc2c(N=O)c(O)[nH]c12	1	-59*	-1	-2	5
CC(C)c1c(C(=O)N/N=C/c2ccc(OCc3ccccc3)cc2)nnn1-c1nonc1N	0	4	0	0	1
CCOC(=O)C1CCN(C(=O)C(Cc2ccc3c(c2)OCO3)NC(C)=O)CC1 (stereo not given)	·	·	·	·	-4
O=C(NC1CCCN(CCc2ccccc2)C1)c1c[nH]c2ccccc12 (stereo not given)	-17	10	-20	-12	0
CCOC(=O)C(=CNc1cccc(C)c1C)C(=O)OCC	39*	·	40	-1	-1
CC(C)c1ccc(NC(=O)CSc2cnc3cc(S(=O)(=O)N4CCCCC4)ccc3n2)cc1	·	·	·	-2	·
Cc1ccccc1C(=O)NCC(=O)OCC(=O)NNC(=O)c1ccccc1F	-7	-12	?	3	-2
CN1CCN(C(=O)/C(=C/c2ccccc2)c2ccccc2)CC1	-29	·	-59*	-12	-5
CCN(CC)S(=O)(=O)c1cc(NC(=O)Cn2ncc(Cl)c(Cl)c2=O)ccc1C	-3	-83*	?	-2	-11
COc1ccc(C(=O)NCCN2CCN(C(=O)c3ccc(OC)cc3)CC2)cc1	-15	2	-83*	2	3
CN(C)CCOC(=O)COc1ccc(Cl)cc1	45*!	-8	-9	-2	-1
Cc1cccc(N2CC(c3nc4ccccc4[nH]3)CC2=O)c1C (stereo not given)	·	·	·	2	·
O=C(O)CSc1ncnc2nc[nH]c12	0	?	-12	-8	5
Cc1ccc(CNC(=O)CSc2ccsc2[N+](=O)[O-])cc1	-16	-9	-27	-6	3
CC(C)CC1Nc2ncnc(N3CCN(c4ccccc4)CC3)c2N(Cc2ccc(Br)cc2)C1=O (stereo not given)	0	-2	0	-7	4
CC(On1nnc2ccc(Cl)cc21)C(=O)Nc1ccccc1F (stereo not given)	·	·	·	-8	·
CCOc1ccc(CN2CCN(Cc3cc4c(cc3Cl)OCO4)CC2CCO)cc1 (stereo not given)	-40	0	-64*	-4	1
CC(C)CN1CCC(=O)N([C@H](COc2ccccc2)c2ccccc2)CC1	-60	3	-70*	3	1
COCCCNC(=O)C[C@H]1C[C@H](C(=O)N2CCOCC2)[C@@]2(C)c3[nH]c4cc(-c5ccco5)ccc4c3CCN2C1=O	35*	5	5	-18	-1
SMILES	DRD3 agonist	PI5P4K alpha inh	DRD3 antagonist	LDHA inh	PI4K2A inh
CCOc1ccc(-c2nc(CNC(=O)Nc3cccc(C)c3C)c(C)o2)cc1	·	·	·	6	·
CC(C)(C)c1ccc(/C=N/N2C(=O)CSC2=S)cc1	8	-2	4	8	-2
Cc1ccc(C(=O)NNC2=Nc3cccc4cccc2c34)cc1	-25	2	-74*	-4	4
COC(=O)c1ccc(CCNC(=O)C2CC2)cc1	·	·	·	0	·
COc1ccccc1CN=C1NC(=O)C(CC(=O)Nc2ccc(C(C)=O)cc2)S1 (stereo not given)	53*	-27	-3	-13	0
O=C1C=C(NCc2ccccc2)c2ccccc2C1=O	-14	2	-71*	9	-64*
COc1cccc2cc(-c3cc(=O)oc4ccc(C)cc34)oc12	·	·	·	0	·
O=C(Cn1ncc(Cl)c(Cl)c1=O)NC(=O)NC1CCCCC1	-13	-50*	-68*	-3	-11
CCc1ccccc1NS(=O)(=O)c1ccc(OC)c2ncccc12	31*!	5	80	1	-3
CN(C)c1ccc(C(=O)NNC(=O)c2ccc(Cl)cc2)cc1	16	3	5	-48*	-6
